The campaign covered roughly 330,000 compounds. About 960 (0.29%) were called active. Only a selection was taken, and actives are over-represented in it overall. Values without a mark were called inactive.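 Rule for the calls: active = compounds whose signal lies at least 3.5 SD above the mean of all wells on their plate; inactive = the rest.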

The assay in a line: small molecules increasing insulinoma cell replication – ATP luminescence, uHTS, primary screen (AID 2380).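 Note: 0% = DMSO-treated cells in low-serum medium and 100% = 10% serum control.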 Conditions: MIN6 cells proliferation, ATPlite luminescence, 48 h, at 10 µM, hits give high values. For orientation: In ATP-based viability assays light output follows the ATP content of the culture.
`COc1cc(OC)cc(C2(C#N)CCN(C)CC2)c1`: the proliferation was -0.56%. Take `CCC1(C)CC(CCNCc2ccc(N(C)C)cc2)(c2ccc(F)cc2)CCO1` (stereo not given): the proliferation was -4.45%.

For the compound `CC1(C)Cc2c(C#N)c(N3CCNCC3)nc(-c3ccco3)c2CS1`, the proliferation is -3.88%. Under `O=C(N/N=C/c1c(O)n(Cc2ccccc2)c(=O)[nH]c1=O)c1ccccc1` stands 5.26% (active); under `COc1ccc(CNCCc2ccc3c(c2)OCO3)c(OC)c1OC`, 5.73%; under `CCOc1cccc(=NC2CCCCC2)c2c(C)[nH]c(C)c12`, -3.34%. On to `CC(=O)c1ccc(OC(NC(=O)Cc2ccccc2)C(Cl)(Cl)Cl)cc1` (stereo not given), for which the proliferation is -1.48%. Turning to `COC(=O)COc1cc(C)cc2oc(=O)c3c(c12)CCCC3`, the proliferation is 5.08% (active). For the compound `O=c1[nH]c(=O)n(Cc2ccccc2)c(O)c1/C=N/Nc1c(F)c(F)c(F)c(F)c1F`, the proliferation is 1.39%. Then `O=C(N/N=C/c1c(O)n(C2CC2)c(=S)[nH]c1=O)c1ccccc1`, with -1.64%; and `c1cc2c(cc1CCNC1CCCCCC1)OCO2`, with 8.35% (active). Then `Cc1cc(OCc2cc(C(=O)O)oc2C)c2c3c(c(=O)oc2c1)CCCC3`, with -3.8%.

With `COc1ccc(C(=O)CC2C(=O)N(C)C(=O)N(C)C2=O)cc1`, the proliferation is -0.73%. Take `c1ccc(CCNC2CCCCCC2)cc1`: the proliferation was 1.52%. For the compound `COC(=O)C1=C(c2ccc(Cl)c(C(F)(F)F)c2)C[C@@H]2CC[C@H]1N2C(=O)NC(C)C`, the proliferation was -1.97% [100% = growth in 10% serum, cells starved in 0.2% serum].

These data come from PubChem BioAssay AID2380 (Sanford-Burnham Center for Chemical Genomics, 2010).
